# Pol eta inh-1 – qHTS for Inhibitors of Polymerase Eta; DNA polymerase eta (Homo sapiens), Q9Y253; recombinant Pol eta, fluorescent DNA replication assay; Potency, µM (series often up to 114 µM), for the others: top-dose activity change, negative = inhibition, actives largely listed as inhibitors; hit rate 1.2% among 390,000; AID 588591, 2011; also: % is scaled to controls: 0 for no effect and ±100 for the full control effect
#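 Pol eta at 10 nM preincubated with compounds 15 min at room temperature; reaction started with fluorescent substrate (50 nM final) and read kinetically at 0 and 10 min.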
# Pol kappa inh-1 – qHTS for Inhibitors of Polymerase Kappa; DNA polymerase kappa (Homo sapiens), Q9UBT6; purified Pol kappa, fluorescent DNA synthesis assay, 10 min; Potency, µM (titrated, usually from 107 µM), without a hit: top-dose activity, negative = inhibition, hits mostly inhibitors; hit rate 0.53% among 400,000; AID 588579, 2011; also: % is scaled to controls: 0 for no effect and ±100 for the full control effect
#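 Inhibition of 10 nM Pol kappa is measured by a fluorescent read-out at 0 and 10 min following addition of 50 nM substrate (final), with a 15-min room-temperature compound preincubation.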
# POLB inh – qHTS Assay for Inhibitors of DNA Polymerase Beta. Pol beta primer extension/strand displacement, fluorescence kinetic. P06746. hit rate 1.3% among 340,000. Potency, µM (titrated, usually from 114 µM), inactives show at the highest dose activity change, negative = inhibition, usual class: inhibitors; also: % is scaled to controls: 0 for no effect and ±100 for the full control effect
#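 Human Pol beta at 10 nM; strand-displacement substrate 50 nM final. Compound exposure 15 min at room temperature before start, reaction 10 min at room temperature.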
# L3MBTL1 block – qHTS Assay for the Inhibitors of L3MBTL1; Potency, µM (highest dose often 57.1 µM), inactives show at the highest dose activity, negative = inhibition, hits mostly inhibitors; AlphaScreen L3MBTL1–H3K9me1 peptide binding; hit rate 0.66% among 230,000; AID 485360, 2010; Lethal(3)malignant brain tumor-like protein 1 (Homo sapiens), Q9Y468; also: % is scaled to controls: 0 for no effect and ±100 for the full control effect; nearly all actives have a fitted effect of over 60% in size
# Target sequence (Q9Y468 whole entry, looked up): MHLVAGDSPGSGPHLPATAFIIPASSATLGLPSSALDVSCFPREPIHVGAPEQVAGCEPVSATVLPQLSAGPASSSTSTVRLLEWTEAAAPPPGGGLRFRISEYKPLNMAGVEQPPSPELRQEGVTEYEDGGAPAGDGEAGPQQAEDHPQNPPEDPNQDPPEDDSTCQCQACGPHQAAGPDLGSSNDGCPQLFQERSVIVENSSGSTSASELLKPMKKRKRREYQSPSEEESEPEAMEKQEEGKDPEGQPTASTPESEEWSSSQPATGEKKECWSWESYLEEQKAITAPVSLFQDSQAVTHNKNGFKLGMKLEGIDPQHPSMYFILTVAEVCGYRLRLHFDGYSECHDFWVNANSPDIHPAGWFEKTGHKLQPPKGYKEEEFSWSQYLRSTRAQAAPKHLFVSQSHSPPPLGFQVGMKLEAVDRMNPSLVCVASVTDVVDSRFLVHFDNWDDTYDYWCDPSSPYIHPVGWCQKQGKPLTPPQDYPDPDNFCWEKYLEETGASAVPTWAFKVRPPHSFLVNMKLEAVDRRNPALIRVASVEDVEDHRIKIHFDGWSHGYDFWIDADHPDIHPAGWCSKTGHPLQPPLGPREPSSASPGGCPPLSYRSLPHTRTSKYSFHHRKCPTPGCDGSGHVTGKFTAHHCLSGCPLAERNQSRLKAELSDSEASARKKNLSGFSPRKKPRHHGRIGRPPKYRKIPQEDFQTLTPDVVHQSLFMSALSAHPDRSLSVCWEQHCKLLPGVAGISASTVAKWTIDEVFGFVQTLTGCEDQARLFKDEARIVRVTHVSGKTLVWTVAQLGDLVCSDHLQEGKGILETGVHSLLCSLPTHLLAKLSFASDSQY
#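 Displacement of a biotinylated histone H3(1-15) peptide monomethylated at Lys9 (75 nM) from L3MBTL1 (50 nM) was measured by AlphaScreen after a 30 min room-temperature compound incubation; cefsulodin titration served as intraplate control.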
# POLI inh – qHTS for Inhibitors of Polymerase Iota; DNA polymerase iota (Homo sapiens), Q9UNA4; Pol iota fluorescent replication assay, 10 min; Potency, µM (doses to about 115 µM), for inactives: at the highest dose activity, negative = inhibition, usual class: inhibitors; hit rate 1% among 390,000; AID 588590, 2011
#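 Fluorescent replication assay read twice, at 0 min and 10 min after adding 50 nM (final) substrate. Enzyme (10 nM) and compounds were first incubated 15 min at room temperature; enzyme-free buffer wells were negative controls.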
# PGK validate – qHTS for inhibitors of Phosphogylcerate Kinase: Hit Validation Screen; shares compounds with Pol kappa inh-1; TbPGK coupled GAPDH assay, Kinase-Glo luminescence; Potency, µM (top dose mostly 57.5 µM), without a hit: at the top dose activity change, negative = inhibition, hits mostly inhibitors; hit rate 79% among 500; AID 686980, 2013; also: % is scaled to controls: 0 for no effect and ±100 for the full control effect; nearly all actives have a fitted effect of over 65% in size
# POLI cherry-pick – qHTS for Inhibitors of Polymerase Iota: Confirmatory Assay for Cherry-picked Compounds | shares compounds with Pol kappa inh-1 | Pol iota primer extension, TAMRA/BHQ fluorescence | hit rate 77% among 1,500 | Potency, µM, usual class: inhibitors
# Pol kappa inh-2 – qHTS for Inhibitors of Polymerase Kappa: Confirmatory Assay for Cherry-picked Compounds; purified Pol-kappa, fluorescent strand-displacement substrate; Potency, µM, most hits filed as inhibitors; shares compounds with Pol eta inh-1; hit rate 76% among 920
# Pol eta inh-2 – qHTS for Inhibitors of Polymerase Eta: Confirmatory Assay for Cherry-picked Compounds. Potency, µM, usual class: inhibitors. Pol eta primer extension, TAMRA/BHQ fluorescence, 10 min. shares compounds with Pol eta inh-1. hit rate 64% among 2,600
# Starred values were filed as active, the others as inactive; i = inactive; ? = inconclusive; / = no result given; [ ] = another dose, or the depositor's remark. The list is not random: actives were taken first. Their share in the collection is about 2.4%. Calls follow the shape of the dose curve; as a rule, active = well fitted curve in the direction sought with a large enough effect; inconclusive = small, poorly fitted or top-dose-only effect, or another doubt; inactive = no such curve, though single readings can be large; an effect the other way counts as inactive or inconclusive. Potency is read from the fitted curve at half-maximal effect.
SMILES,Pol eta inh-1,Pol kappa inh-1,POLB inh,L3MBTL1 block,POLI inh,POLI cherry-pick,Pol eta inh-2,others
CN(CC(=O)Nc1cccc(F)c1)C(=O)c1ccc(N2C(=O)c3ccccc3C2=O)cc1,-18%,-5%,/,-4%,2%,/,/,
CCc1nnc(NC(=O)C(=O)c2cc(C)n(-c3ccccc3)c2C)s1,50µM*,-5%,15%,/,-21%,?,85*,Pol kappa inh-2=13*
O=C(O)c1ccc(COc2ccc3c4c(c(=O)oc3c2)CCC4)o1,7.9µM*,?,35µM*,?,?,/,27*,PGK validate=18µM*
CC1=Nc2ccccc2/C1=C\c1nc(-c2ccc(F)cc2)oc1O,?,?,35µM*,/,?,?,34*,
CCc1cccc(-n2c(=O)c3cccnc3n2CC(=O)NCc2ccc(C)cc2)c1,10%,-8%,13%,/,8%,/,/,
O=C(Cn1ccn(-c2ccc(F)cc2)c(=O)c1=O)NCCc1ccccc1,-16%,-24%,4%,/,23%,/,/,
O=C(CCCn1c(=O)c2cccn2c2ccccc21)NCc1ccccc1Br,-11%,1%,-18%,/,31%,/,/,
CN(C)c1ccc(/C=C/c2ccnc3c(Cl)cccc23)cc1,/,-33%,/,/,-10%,/,/,
O=C(NNc1ccccc1F)c1sccc1Cl,/,6%,/,/,12%,/,/,
CCc1cccc(NCc2ccccc2-c2nnc(-c3ccccc3Cl)o2)c1,?,11%,6%,/,27%,/,/,
c1ccc2c(NCCN3CCOCC3)nc(-c3ccc4c(c3)OCO4)nc2c1,/,1%[60.1 µM],/,/,/,/,/,
Cc1[nH]n(-c2ccccc2)c(=O)c1C(c1cccc([N+](=O)[O-])c1)c1c(C)[nH]n(-c2ccccc2)c1=O,-5%,-12%,22%,-27%,?,/,/,
c1cc(C2CCCCC2)ccc1Oc1nc(N2CCOCC2)nc(N2CCOCC2)n1,5%,-7%,23%,6%,3%,/,/,
O=C(CN1C(=O)/C(=C/c2ccco2)SC1=S)Nc1ccc(C(=O)O)c(O)c1,3.5µM*,-8%,11µM*,/,-14%,15*,6.7*,PGK validate=33µM*
Cc1ccc(NC(=O)CN2C(=O)S/C(=C\c3cc(Cl)c(OCC(=O)O)c(Cl)c3)C2=O)cc1,25µM*,-14%,40µM*,0%,?,42*,48*,PGK validate=5.8µM*
COc1cc(/C=C2/C(=O)N(c3ccc(Br)cc3)N=C2C)cc(OC)c1OC,0%,-5%,-19%,/,?,/,/,
CC(C)(CNC(=O)C1CCN(S(=O)(=O)c2cc([N+](=O)[O-])ccc2Cl)CC1)N1CCOCC1,-17%,-1%,/,1%,?,/,/,
Cc1ccc(C)c(SCC(=O)NCc2ccco2)c1,-14%,-6%,?,-8%,-1%,/,/,
COc1cc2c(-c3ccc(O)cc3)nc3c(c(C)nn3-c3ccccc3)c2cc1OC,?,-11%,?,7%,?,24*,67*,
O=C(O)CN1C(=O)/C(=C/c2ccc(N3CCCCC3)o2)SC1=S,50µM*,50µM*,18µM*,32µM*,i,42*,34*,Pol kappa inh-2=24*
CCC(C)NC(=O)c1cc(-c2cccc(OC)c2)on1 (configuration not stated),-12%,0%,1%,/,1%,/,/,
CCOc1ccc(-n2c(SCc3nc(-c4ccc(OC)cc4)no3)nnc2-c2ccncc2)cc1,-21%,15%,16%,/,18%,/,/,
O=C1CC(c2ccc(O)c(O)c2)Oc2c1ccc(O)c2O (configuration not stated),0.79µM*,1.8µM*,0.4µM*,/,1.6µM*,3.4*,3.4*,PGK validate=0.92µM*
O=[N+]([O-])c1cc(Cl)cc(/C=N\Nc2ccccn2)c1O,-15%,-3%,2%,3%,-9%,/,/,
CCOc1ccc(Nc2ccc(N)c(S(=O)(=O)O)c2)cc1,11µM*,32µM*,/,/,11µM*,75*,38*,Pol kappa inh-2=75*
SMILES,Pol eta inh-1,Pol kappa inh-1,POLB inh,L3MBTL1 block,POLI inh,POLI cherry-pick,Pol eta inh-2,others
CC1(C)OC(=O)C(=CNc2cccc(O)c2)C(=O)O1,-11%,0%,19%,-6%,27%,/,/,
COc1cccc(-c2nc3c(c(C)nn3-c3ccccc3)c3cc(OC)c(OC)cc23)c1,-11%,-8%,34%,/,-18%,/,/,
CCCCN(CC)c1nc(C)nc2c1c(C)c(C)n2-c1c(C)cc(C)cc1C,/,6%[60.1 µM],/,/,/,/,/,
Cc1nn(-c2ccccc2)c(Cl)c1/C=N/Nc1ccc(S(=O)(=O)Nc2ccccc2C(=O)O)cc1[N+](=O)[O-],35µM*,?,45µM*,?,40µM*,?,43*,Pol kappa inh-2=24*
CN(CC(=O)Nc1cccc(F)c1)C(=O)c1cccc(-n2cccc2)c1,7.9µM*,?,/,7.1µM*,20µM*,30*,76*,
COc1cccc(C2c3[nH]c4ccccc4c3C[C@H]3C(=O)N(C)CC(=O)N23)c1 (some centres not stated),2%,12%,53%,/,2%,/,/,
Nc1c(C(=O)Nc2ccc(S(=O)(=O)N3CCCC3)cc2)sc2nc3cc4c(cc3cc12)CCC4,-18%,-4%,-10%,-14%,137%,/,/,
Cc1cccc(C)c1NC(=O)CN1C(=O)S/C(=C\c2cccn2-c2cccc(C(=O)O)c2)C1=O,22µM*,-27%,-109%,-9%,?,38*,76*,
NN=C1c2ccccc2C(=O)C1C(=O)C(c1ccccc1)c1ccccc1 (configuration not stated),?,22µM*,/,/,40µM*,75*,85*,Pol kappa inh-2=17*
COc1ccc(N2CCN(C(c3ccccc3F)c3sc4nc(-c5ccco5)nn4c3O)CC2)cc1 (configuration not stated),-12%,-8%[60.1 µM],35%,/,0%,/,/,
COc1cc(/C=C2\SC(=O)N(Cc3ccc(F)cc3)C2=O)cc([N+](=O)[O-])c1O,50µM*,5%,0%,?,-10%,84*,76*,Pol kappa inh-2=27*
COc1ccc2oc(=O)c(-c3nc4ccc(C)cc4[nH]3)cc2c1,-11%,-3%[60.1 µM],-19%,/,18%,/,/,
Cc1cccc(-c2nc(S(=O)(=O)c3ccc(Cl)cc3)c(N3CCCCCC3)o2)c1,-13%,-1%,4%,/,26%,/,/,
